# Source: ChEMBL document CHEMBL4513148, “CO-ADD screening of Stellenbosch University (South Africa) compounds”
# Entries with a potency or affinity are not part of this list.
# Legend:
# [1] = system: Klebsiella pneumoniae; details: Concentration 32 ug.mL-1; ASSAY_TEST Inhibition of Bacterial Growth; detection method Absorption (OD600); MEDIA CAMHB; plate type 384well; NBS; CORNING #3640; time 18 hr
# [2] = system: Candida albicans; details: 32 ug/mL
# [3] = system: Cryptococcus neoformans; details: Concentration 32 ug.mL-1; ASSAY_TEST Inhibition of Fungal Growth; detection method Resazurin; Absorption (OD600-OD570); plate type 384well; NBS; CORNING #3640
Compound,Inhibition [1] [%],Inhibition [2] [%],Inhibition [3] [%]
CCCCCCCNS(=O)(=O)CCNC(=O)[C@H](O)C(C)(C)CO,15.06,-2.91,2.56
CC(C)(CO)[C@H](O)C(=O)NCCc1cn(C[C@H]2O[C@@H](n3ccc(N)nc3=O)[C@H](O)[C@@H]2O)nn1,11.31,0.57,-3.52
CC(C)(CO)C(O)C(=O)NCCCOP(=O)(O)OCC1OC(n2ccc(N)nc2=O)C(O)C1O (centres undefined),14.41,3.26,-6.1
CC(C)(CO)[C@@H](O)C(=O)N/C=C/C(=O)NCCc1ccccc1,27.58,6.96,-6.96
CC(C)(CO)[C@H](O)C(=O)NCc1cn(C[C@H]2O[C@@H](n3ccc(N)nc3=O)[C@H](O)[C@@H]2O)nn1,7.03,-0.48,6.11
CCCCCCCNC(=O)CCNC(=O)C(O)C(C)(C)C (centres undefined),17.81,1,0.36
C#CCNC(=O)[C@H](O)C(C)(C)CO,17.37,-0.84,-0.61
CC(CC(=O)NCCc1ccccc1)NC(=O)[C@H](O)C(C)(C)CO (some centres undefined),21.7,3.05,2.32
CC(C)(CO)[C@H](O)C(=O)NCCC(=O)OCc1cn(C[C@H]2O[C@@H](n3ccc(N)nc3=O)[C@H](O)[C@@H]2O)nn1,19.86,3.13,-1.73
CC(C)(CN)C(O)C(=O)NCCC(=O)NCCc1ccccc1 (centres undefined),28.43,3.05,42.65
CC(C)(CO)[C@@H](O)C(=O)NCCC(=O)NNCc1ccccc1,28.52,4.15,-4.98
CCCCCCNNC(=O)CCNC(=O)[C@H](O)C(C)(C)CO,13.13,-0.25,3.11
CC(C)(CO)[C@@H](O)C(=O)NCCC(=S)NCCc1ccccc1,23.06,-0.77,0.82
CC(C)(CO)[C@H](O)C(=O)NCCCc1cn(C[C@H]2O[C@@H](n3ccc(N)nc3=O)[C@H](O)[C@@H]2O)nn1,15.48,1.6,-4.03
CCCCCCCNC(=S)CCNC(=O)[C@H](O)C(C)(C)CO,15.93,2.87,-3.35
CC(C)(COP(=O)(O)O)[C@@H](O)C(=O)NCCC(=O)NCCc1ccccc1,20.53,1.57,21.44
CC(C)(C)C(O)C(=O)NCCC(=O)NCCc1ccccc1 (centres undefined),24.7,0.67,-0.45
CC(C)(CO)[C@H](O)C(=O)NCCC(=O)NCc1cn(C[C@H]2O[C@@H](n3ccc(N)nc3=O)[C@H](O)[C@@H]2O)nn1,19,2.72,-1.6
